These results are taken from PubChem BioAssay (NCATS).

Structures are written as SMILES. Results filed as inconclusive are left out. Unmarked numbers belong to inactive results. The source made the active and inactive calls. Calls follow the shape of the dose curve; as a rule, active = well fitted inhibition curve with a large enough effect; inconclusive = small, poorly fitted or top-dose-only effect; inactive = flat fitted curve, though single readings scatter.
% is scaled to controls: 0 for no effect and ±100 for the full control effect; potency is read from the fitted curve at half-maximal effect.

The assay relates to KB-3-1. Briefly: Cytotoxic Profiling of Annotated Libraries Using Quantitative High-Throughput Screening (AID 1296008). Also: nearly all actives have a fitted effect of over 60% in size. To be noted: Five cell lines viability, CellTiter-Glo ATP luminescence, 48-72 h; max response: stronger effect = lower value. The essentials:
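Cells exposed to compounds for 48 or 72 hr at 37 degrees Celsius. Viability read as ATP-coupled luminescence with CellTiter-Glo after 10 min at room temperature.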
For orientation: In ATP-based viability assays light output follows the ATP content of the culture.
For the compound `Cc1cnc(Nc2ccc(F)cc2Cl)nc1-c1c[nH]c(C(=O)NC(CO)c2cccc(Cl)c2)c1` (stereo not drawn), the max response was -9.44%.

`O=C(c1ccccc1)c1ccc2nc(NC(=O)c3csc(C4CCN(c5ncnc6ccsc56)CC4)n3)[nH]c2c1`: the Potency is 8.2 µM (active).

Consider `Cc1ccc(C(=O)N(CCCN)C(c2oc3cc(Cl)ccc3c(=O)c2Cc2ccccc2)C(C)C)cc1` (stereo not drawn), for which the Potency was 0.0065 µM (active).

`O=c1[nH]ccc2cc(OC3CCNCC3)ccc12`: the result was inactive.

As to `Cc1c(C(=O)Nc2ccc(N3CC(C)OC(C)C3)nc2)cccc1-c1ccc(OC(F)(F)F)cc1` (stereo not drawn), the max response was -28.5%.

Regarding `COC(=O)C1(C)c2[nH]c3ccccc3c2CCN1C(=O)CCl` (stereo not drawn), the Potency was 20.6 µM (active).

In the case of `CC1(C)CC[C@]23CO[C@@]4(CCC5[C@@]6(C)CC[C@H](O[C@@H]7OC[C@H](O[C@@H]8O[C@H](CO)[C@@H](O)[C@H](O)[C@H]8O)[C@H](O)[C@H]7O[C@@H]7O[C@H](CO)[C@@H](O[C@@H]8O[C@H](CO)[C@@H](O)[C@H](O)[C@H]8O)[C@H](O)[C@H]7O)[C@@](C)(CO)C6CC[C@@]5(C)[C@]4(C)C[C@H]2OC2OCC(O)C(O)C2O)C3C1` (stereo partly drawn), the max response was -11.5%.

As for `C/C=C/c1ccc(O[C@@H]2O[C@H](CO)[C@@H](O)[C@H](O)[C@H]2O)c(OC)c1`, the max response is -6.82%.

`COc1c(Nc2ncc(Cl)c(N[C@H]3[C@@H](C(N)=O)[C@@H]4C=C[C@H]3C4)n2)ccc2c1CC[C@@H](N1CCOCC1)CC2`: the Potency is 18.4 µM (active).

Turning to `CN(C)c1ccc2c(c1)OC(N)=C(C#N)C2c1cccc(C(F)(F)F)c1` (stereo not drawn), the Potency is 0.291 µM (active).

For the compound `CC1(C)CCCC2(C)C(C(=O)O)=CCC12` (stereo not drawn), the max response was -0.0594%.

`CC(O)c1cc(C(=O)N[C@@H](C)Cn2ccc(-c3ccc(C#N)c(Cl)c3)n2)n[nH]1` (stereo partly drawn): the max response is -27.8%.

As to `COc1cc2ncnc(N3CCC(Oc4cnc5ccccc5n4)C3)c2cc1OC` (stereo not drawn), the Potency is 1.03 µM (active).

As for `COC(=O)N[C@@H](C)CNc1nccc(-c2cn(C(C)C)nc2-c2cc(Cl)cc(NS(C)(=O)=O)c2F)n1`, the max response is -3.34%.

`COc1cc(Nc2nc3c(s2)CCCC3c2ccc(F)cc2)ccc1-n1cnc(C)c1` (stereo not drawn): the Potency was 18.4 µM (active).

With `Oc1ccc(CNc2ccccc2F)c2cccnc12`, the Potency is 5.8 µM (active).

As to `CC1(C)CC(NC(=O)C(=O)Nc2ccc(Br)cc2)CC(C)(C)N1`, the Potency was 4.61 µM (active).

On to `c1cc(Nc2cc(C3CC3)[nH]n2)nc(Nc2ccc3nc[nH]c3c2)n1`, for which the Potency is 1.3 µM (active).

As to `C=C1C(=O)O[C@@H]2[C@H]1CCC(C)=C1CCC(=O)O[C@]12C`, the max response was -23.5%.

As to `CC(C)[C@@](C)(O)[C@@H]1CN(c2nc(-c3[nH]nc4ncccc34)c(F)cc2Cl)CCN1`, the Potency was 20.6 µM (active).

Take `CCS(=O)(=O)N1CCN(c2ccc(Nc3ncc(C(N)=O)c(NC4CC4)n3)cc2)CC1`: the Potency was 5.17 µM (active).

`CC(=O)NC[C@H]1CN(c2ccc(N3CCN(C(=O)CO)CC3)c(F)c2)C(=O)O1`: the max response was -17.1%.

Regarding `Cc1c(NC(=O)c2cc(C(N)=O)nc3cc(F)ccc23)c(C(F)(F)F)nn1Cc1ccc(C#N)cc1`, the max response was 4.52%.

For the compound `CC(=O)NC1=NN(C(C)=O)C(C)(c2ccccc2)S1` (stereo not drawn), the Potency is 5.17 µM (active).

For `COc1cc2c(NC3CCN(CC4CCCCC4)CC3)nc(N3CCCN(C(C)C)CC3)nc2cc1OCCCN1CCCCC1`, the Potency was 3.66 µM (active).

On to `C=CC(=O)Nc1cccc(CN2C(=O)N(c3c(Cl)c(OC)cc(OC)c3Cl)Cc3cnc(NCCCCN(CC)CC)nc32)c1`, for which the Potency is 18.4 µM (active).

In the case of `Cc1ccc(NC(=O)c2ccc(CN3CC[C@H](N(C)C)C3)c(C(F)(F)F)c2)cc1Nc1nccc(-c2cncnc2)n1`, the max response was -1.65%.

Take `O=C1NC(=O)C(c2cn3c4c(cccc24)CCC3)C1c1c[nH]c2ccccc12` (stereo not drawn): the Potency is 1.3 µM (active).

As for `CCN(CC)c1ccc2c(O)c(C=Nc3ccc(CC(=O)O)c(-c4c5c(nc6ccccc46)CCC(C(=O)NN)C5)c3)c(=O)oc2c1` (stereo not drawn), the Potency was 5.8 µM (active).

In the case of `N#Cc1ccc(-c2cnc3[nH]cc(NC(=O)c4cccnc4)c3c2)cc1`, the max response is -24.8%.

For the compound `O=C(c1cccc(Cl)c1F)N1CCN(Cc2cccc(Nc3nccs3)n2)CC1`, the Potency is 1.16 µM (active).

As for `O=C(Nc1ccc(Cl)cc1F)c1ccccc1O`, the Potency was 13 µM (active).

With `Cc1ccccc1-n1c([C@H](C)Nc2nc(N)nc3nc[nH]c23)nc2cccc(C)c2c1=O`, the max response was -12.5%.
